The values below come from ChEMBL document CHEMBL3988442, “University of Dundee, Small-Polar-MMV Screening Library” (2021).

For some assays here: Results with a measured potency or affinity are listed apart.

Design in all cases: scale not given: direction of the effect not stated beside the values
In assay [1] the target is Protein translocase subunit SecA (Escherichia coli (strain K12)) (UniProt P10408). In words: Assay to Identify E. coli SecA ATPase Inhibitors. The format is functional. To be noted: 30 µM.
Sequence of Protein translocase subunit SecA (Escherichia coli (strain K12)) (P10408 whole entry): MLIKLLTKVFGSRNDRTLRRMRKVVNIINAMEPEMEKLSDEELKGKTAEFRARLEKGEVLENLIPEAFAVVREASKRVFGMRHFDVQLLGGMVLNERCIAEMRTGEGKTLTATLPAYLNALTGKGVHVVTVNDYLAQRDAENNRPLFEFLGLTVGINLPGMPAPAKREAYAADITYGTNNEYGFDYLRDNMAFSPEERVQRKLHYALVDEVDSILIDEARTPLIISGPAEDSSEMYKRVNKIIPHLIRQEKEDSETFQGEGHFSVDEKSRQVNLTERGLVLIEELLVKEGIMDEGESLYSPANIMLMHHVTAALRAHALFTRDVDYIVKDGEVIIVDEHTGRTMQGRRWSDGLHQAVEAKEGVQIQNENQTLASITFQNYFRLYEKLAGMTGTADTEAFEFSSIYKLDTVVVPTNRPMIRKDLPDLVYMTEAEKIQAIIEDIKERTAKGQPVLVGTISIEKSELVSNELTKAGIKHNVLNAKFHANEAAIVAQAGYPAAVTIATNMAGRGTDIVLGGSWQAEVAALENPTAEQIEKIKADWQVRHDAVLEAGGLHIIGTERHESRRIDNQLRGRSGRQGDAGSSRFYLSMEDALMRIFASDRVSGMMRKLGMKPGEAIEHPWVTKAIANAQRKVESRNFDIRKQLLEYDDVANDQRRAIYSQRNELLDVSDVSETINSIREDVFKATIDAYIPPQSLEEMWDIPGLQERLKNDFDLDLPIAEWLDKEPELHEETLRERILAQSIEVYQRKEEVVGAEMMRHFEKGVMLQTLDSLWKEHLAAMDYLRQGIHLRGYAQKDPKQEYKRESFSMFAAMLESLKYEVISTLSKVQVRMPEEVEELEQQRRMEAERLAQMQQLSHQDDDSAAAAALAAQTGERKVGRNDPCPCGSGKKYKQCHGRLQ
The target in assay [2] is T1, Ubiquitin-activating enzyme e1, putative (Leishmania donovani (strain BPK282A1)) (UniProt E9BSI1).
T1 sequence (whole entry): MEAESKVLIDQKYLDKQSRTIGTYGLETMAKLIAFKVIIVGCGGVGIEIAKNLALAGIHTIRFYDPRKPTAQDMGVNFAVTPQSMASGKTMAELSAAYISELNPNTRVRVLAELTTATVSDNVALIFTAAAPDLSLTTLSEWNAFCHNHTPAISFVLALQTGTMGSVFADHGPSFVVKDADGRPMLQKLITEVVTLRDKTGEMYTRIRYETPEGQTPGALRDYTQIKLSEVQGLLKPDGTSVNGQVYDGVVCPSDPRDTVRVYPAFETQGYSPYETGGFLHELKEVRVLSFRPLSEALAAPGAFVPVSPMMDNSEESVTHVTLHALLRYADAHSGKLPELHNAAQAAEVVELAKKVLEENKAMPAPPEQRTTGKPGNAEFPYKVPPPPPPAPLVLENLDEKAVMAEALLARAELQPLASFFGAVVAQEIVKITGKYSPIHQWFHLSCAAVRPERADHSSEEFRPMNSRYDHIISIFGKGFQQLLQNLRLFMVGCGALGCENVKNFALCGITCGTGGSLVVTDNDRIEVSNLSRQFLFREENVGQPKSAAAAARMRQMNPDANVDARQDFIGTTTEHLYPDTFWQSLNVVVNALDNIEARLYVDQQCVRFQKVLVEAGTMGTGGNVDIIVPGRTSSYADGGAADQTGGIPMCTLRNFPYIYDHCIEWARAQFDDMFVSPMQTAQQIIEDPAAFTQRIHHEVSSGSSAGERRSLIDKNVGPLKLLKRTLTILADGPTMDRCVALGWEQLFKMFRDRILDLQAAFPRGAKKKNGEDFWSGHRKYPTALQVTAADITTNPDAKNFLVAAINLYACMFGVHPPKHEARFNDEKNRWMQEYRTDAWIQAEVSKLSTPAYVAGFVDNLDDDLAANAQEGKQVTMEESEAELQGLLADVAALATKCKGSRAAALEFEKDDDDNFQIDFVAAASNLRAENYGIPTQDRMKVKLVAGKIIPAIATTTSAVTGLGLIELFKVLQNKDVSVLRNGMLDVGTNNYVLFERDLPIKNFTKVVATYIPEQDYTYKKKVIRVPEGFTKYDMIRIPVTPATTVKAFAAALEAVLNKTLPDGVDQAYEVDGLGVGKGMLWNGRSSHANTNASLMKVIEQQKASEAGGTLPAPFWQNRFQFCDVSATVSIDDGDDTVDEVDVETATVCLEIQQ
Kind of assay: Leishmania donovani Ubiquitin Activating Enzyme (LdE1). The format is functional. To be noted: 30 µM.

Assay [3] concerns the target AMP-activated protein kinase, AMPK (Homo sapiens) (UniProt P54646+O43741+P54619+Q9UGJ0+Q9Y478+Q13131+Q9UGI9). In words: AMP-dependent Kinase enzyme assay. An in vitro enzyme assay that detects ADP turnover that is directly proportional to AMPK activity. This uses naive AMPK that is activated during the assay with MK-8722. To be noted: 30 µM. The format is functional.

The target in assay [4] is Sialic acid-binding Ig-like lectin 9 (Homo sapiens) (UniProt Q9Y336). In words: Hs-Siglec9 ALPHAscreen SOP 20170721. Conditions: 10 µM. (In general: Bead proximity is the source of the signal in Alpha formats.)
Sequence of Sialic acid-binding Ig-like lectin 9 (Homo sapiens) (Q9Y336 whole entry): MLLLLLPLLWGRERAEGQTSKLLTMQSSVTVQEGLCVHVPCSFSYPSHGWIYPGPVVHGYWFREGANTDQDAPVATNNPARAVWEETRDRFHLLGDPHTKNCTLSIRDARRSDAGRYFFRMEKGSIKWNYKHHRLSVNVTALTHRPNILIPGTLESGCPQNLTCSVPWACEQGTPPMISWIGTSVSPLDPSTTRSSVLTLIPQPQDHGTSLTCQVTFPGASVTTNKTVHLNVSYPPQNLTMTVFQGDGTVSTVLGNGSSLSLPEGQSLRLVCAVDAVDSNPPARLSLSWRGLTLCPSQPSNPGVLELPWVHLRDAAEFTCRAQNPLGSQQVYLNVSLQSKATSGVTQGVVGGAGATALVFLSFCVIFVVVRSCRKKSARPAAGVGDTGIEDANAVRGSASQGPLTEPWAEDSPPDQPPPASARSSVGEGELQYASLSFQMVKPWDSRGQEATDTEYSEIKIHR
Assay [5] deals with Trypanosoma cruzi. In words: Trypanosoma cruzi phosphomannomutase and mannose-1-phosphate guanylyltransferase assay. The format is functional. To be noted: 10 µM.
For assay [6], the target named is T2, Arginase-2, mitochondrial (Homo sapiens) (UniProt P78540).
T2 sequence (whole entry): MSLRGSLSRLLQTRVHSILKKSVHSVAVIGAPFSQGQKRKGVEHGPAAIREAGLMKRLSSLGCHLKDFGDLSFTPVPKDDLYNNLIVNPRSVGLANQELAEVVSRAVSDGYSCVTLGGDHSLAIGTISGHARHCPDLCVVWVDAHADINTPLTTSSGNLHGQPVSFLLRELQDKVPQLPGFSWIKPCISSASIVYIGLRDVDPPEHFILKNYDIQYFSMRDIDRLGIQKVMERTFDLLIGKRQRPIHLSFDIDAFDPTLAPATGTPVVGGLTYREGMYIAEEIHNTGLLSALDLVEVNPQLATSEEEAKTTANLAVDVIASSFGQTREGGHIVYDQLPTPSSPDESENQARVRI
Kind of assay: in vitro enzyme assay to detect the production of urea directly proportional to the activity of Arginase II. Further: in the data most compounds retested in dose-response had high values. The format is functional. Conditions: 33.3 µM.

In assay [7] the target is T3, Proteasome subunit beta (Trypanosoma cruzi) (UniProt O96673).
T3 sequence (whole entry): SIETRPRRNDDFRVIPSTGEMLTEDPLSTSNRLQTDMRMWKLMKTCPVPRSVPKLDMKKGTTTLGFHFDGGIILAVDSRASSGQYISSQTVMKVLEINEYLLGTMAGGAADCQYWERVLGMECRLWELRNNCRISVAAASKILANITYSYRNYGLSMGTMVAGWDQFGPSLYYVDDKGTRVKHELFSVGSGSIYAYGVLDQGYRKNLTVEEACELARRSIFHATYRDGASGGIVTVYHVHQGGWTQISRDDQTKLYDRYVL
In words: Trypanosoma cruzi proteasome chymotrypsin-like activity (TcProtChymo) assay. Further: in the data most compounds retested in dose-response had high values. The format is functional. Conditions: 9.37 µM.

Assay [8] is filed under the species Homo sapiens. Kind of assay: To identify inhibition of the IFN signalling (Jak-Stat) pathway via expression of an eGFP reporter gene under the control of an IFN-stimulated response element (ISRE) containing MxA promoter. The format is functional. Conditions: 30 µM.
In assay [9] the target is T4, Tyrosyl-tRNA synthetase, putative (Trypanosoma cruzi (strain CL Brener)) (UniProt Q4DSP6).
T4 sequence (whole entry): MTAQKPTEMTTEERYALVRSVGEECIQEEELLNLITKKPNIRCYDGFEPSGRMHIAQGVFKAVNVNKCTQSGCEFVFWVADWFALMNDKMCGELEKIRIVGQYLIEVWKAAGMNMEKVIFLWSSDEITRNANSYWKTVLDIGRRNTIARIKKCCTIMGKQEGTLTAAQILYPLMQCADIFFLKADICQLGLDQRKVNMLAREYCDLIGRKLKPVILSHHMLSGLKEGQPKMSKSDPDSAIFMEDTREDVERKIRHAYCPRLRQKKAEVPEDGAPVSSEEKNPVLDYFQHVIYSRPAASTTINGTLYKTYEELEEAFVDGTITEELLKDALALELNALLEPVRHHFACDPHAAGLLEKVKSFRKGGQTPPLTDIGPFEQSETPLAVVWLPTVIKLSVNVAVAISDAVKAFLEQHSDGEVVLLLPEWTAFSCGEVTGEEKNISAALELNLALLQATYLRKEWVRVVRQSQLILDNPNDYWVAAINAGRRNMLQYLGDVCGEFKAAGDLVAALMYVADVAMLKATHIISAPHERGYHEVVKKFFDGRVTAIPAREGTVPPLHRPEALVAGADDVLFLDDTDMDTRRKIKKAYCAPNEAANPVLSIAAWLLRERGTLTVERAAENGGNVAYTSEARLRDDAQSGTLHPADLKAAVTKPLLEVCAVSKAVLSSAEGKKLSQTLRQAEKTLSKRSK
In words: Trypanosoma cruzi tyrosyl tRNA synthetase (TcYRS) _High Tyrosine SOP. Further: in the data most compounds retested in dose-response had high values. The format is functional. Conditions: 30 µM.

Assay [10] addresses T4, Tyrosyl-tRNA synthetase, putative (Trypanosoma cruzi (strain CL Brener)). Kind of assay: Trypanosoma cruzi tyrosyl tRNA synthetase (TcYRS) SOP. The format is functional. Conditions: 30 µM.
Assay [11] has as its target Chromo domain-containing protein 1 (Saccharomyces cerevisiae (strain ATCC 204508 / S288c) (Baker's yeast)) (UniProt P32657). Kind of assay: ScCHD-1 Enzyme Inhibition Assay. Further: in the data most compounds retested in dose-response had high values. Conditions: 30 µM. The format is functional.

Sequence of Chromo domain-containing protein 1 (Saccharomyces cerevisiae (strain ATCC 204508 / S288c) (Baker's yeast)) (P32657 whole entry, the tested form may be a part): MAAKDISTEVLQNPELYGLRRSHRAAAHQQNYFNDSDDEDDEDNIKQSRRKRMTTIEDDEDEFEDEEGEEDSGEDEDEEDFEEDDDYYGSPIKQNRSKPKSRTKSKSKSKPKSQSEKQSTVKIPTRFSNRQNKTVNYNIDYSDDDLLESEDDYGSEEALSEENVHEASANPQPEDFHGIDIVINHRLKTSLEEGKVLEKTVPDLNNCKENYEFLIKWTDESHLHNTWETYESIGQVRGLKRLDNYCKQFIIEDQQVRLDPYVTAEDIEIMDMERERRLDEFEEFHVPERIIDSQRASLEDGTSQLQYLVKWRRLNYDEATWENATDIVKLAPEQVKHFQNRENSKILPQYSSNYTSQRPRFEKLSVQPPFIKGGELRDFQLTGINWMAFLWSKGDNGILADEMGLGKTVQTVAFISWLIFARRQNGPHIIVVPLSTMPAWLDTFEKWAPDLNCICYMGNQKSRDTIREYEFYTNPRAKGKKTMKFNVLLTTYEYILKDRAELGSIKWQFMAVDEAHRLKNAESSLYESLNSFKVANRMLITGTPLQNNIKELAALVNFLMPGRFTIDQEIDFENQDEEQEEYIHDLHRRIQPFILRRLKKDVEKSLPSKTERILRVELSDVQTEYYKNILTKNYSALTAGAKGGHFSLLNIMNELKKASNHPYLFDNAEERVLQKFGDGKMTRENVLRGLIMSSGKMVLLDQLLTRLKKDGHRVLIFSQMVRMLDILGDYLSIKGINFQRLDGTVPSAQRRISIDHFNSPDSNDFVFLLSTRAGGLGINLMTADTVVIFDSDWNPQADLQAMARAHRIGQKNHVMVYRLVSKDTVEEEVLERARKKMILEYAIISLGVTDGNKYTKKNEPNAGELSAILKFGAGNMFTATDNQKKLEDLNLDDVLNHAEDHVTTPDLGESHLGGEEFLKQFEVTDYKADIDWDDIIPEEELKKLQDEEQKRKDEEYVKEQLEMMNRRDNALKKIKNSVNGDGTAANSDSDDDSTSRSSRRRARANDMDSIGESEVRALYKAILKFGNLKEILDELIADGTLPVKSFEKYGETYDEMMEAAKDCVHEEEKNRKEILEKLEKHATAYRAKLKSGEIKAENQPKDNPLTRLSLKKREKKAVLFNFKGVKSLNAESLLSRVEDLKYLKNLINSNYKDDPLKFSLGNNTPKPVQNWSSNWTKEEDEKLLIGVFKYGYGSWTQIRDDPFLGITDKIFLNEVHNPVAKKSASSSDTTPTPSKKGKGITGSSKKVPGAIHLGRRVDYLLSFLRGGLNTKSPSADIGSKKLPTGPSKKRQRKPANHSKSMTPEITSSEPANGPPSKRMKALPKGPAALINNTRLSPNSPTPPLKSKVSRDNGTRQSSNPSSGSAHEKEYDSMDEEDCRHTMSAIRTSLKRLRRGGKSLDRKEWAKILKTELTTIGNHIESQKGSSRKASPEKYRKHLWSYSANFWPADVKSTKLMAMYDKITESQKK

For the compound `COc1cccc(CN(C)C(=O)CN2CCN(CCO)CC2)c1`, the Percent Effect in assay [1] was -2.96%; in assay [2], 8%; in assay [3], -6.71%; in [4] it was 1.75%; in assay [5] it was 0.292%; in assay [6], 3.12%. Besides, the Percent Effect in assay [7] is 24.6%; in assay [8] it was 14.1%; in assay [9] it was 9.29%; in assay [10] it was 16.1%; in [11], -7.41%.

On to `O=C(COc1cccc2c1CCC2=O)NCc1ccccc1F`, for which the Percent Effect in [1] was -2.77%; in assay [2] it was 13.2%; in assay [3], 2.6%; in [4], -2.18%; in assay [5] it was 4.58%; in [6], 11.8%. Besides, the Percent Effect in assay [7] is 9.49%; in assay [8], 11%; in [9], 3.19%; in [10] it was 10.4%; in assay [11], -2.42%.

Turning to `CN(C)c1ncnc2c1CCN(CC1CCOC1)CC2` (stereo not drawn), the Percent Effect is -2.84% in assay [1]; 8.11% in assay [2]; 4.65% in assay [3]; -0.235% in [4]; -3.42% in [5]; -2.87% in assay [6]. Besides, the Percent Effect in [7] was 18.6%; in assay [8] it was -8.93%; in assay [9], 3.24%; in assay [10] it was 15.4%; in assay [11] it was 0.421%.

On to `CC(C)(C)n1cc(C(=O)N2CCN(Cc3ccccc3F)CC2)cn1`, for which the Percent Effect in [1] is -2.41%; in assay [2], 13.2%; in assay [3], -1.01%; in assay [4], 8.67%; in [5], 4.89%; in assay [6], 0.383%. In addition, the Percent Effect in [7] is 22.4%; in [8] it was 10.5%; in assay [9] it was 6.37%; in assay [10], 21.9%; in assay [11], -11.6%.

`COCCN1CCC(CN(CC2CCCO2)C(=O)COC)CC1` (stereo not drawn): the Percent Effect in assay [1] is -4.47%; in assay [2], 15.3%; in assay [3] it was -11%; in [4] it was 28.6%; in assay [5], 7.09%; in assay [6], 4.86%. Also, the Percent Effect in [7] was 5.79%; in assay [8], -0.94%; in assay [9] it was 3.16%; in [10] it was 15.4%; in assay [11] it was -9.34%.

In the case of `CN(Cc1ccsc1)C(=O)c1cccc(F)c1`, the Percent Effect in [1] is -5.35%; in [2], 20.8%; in assay [3], 1.32%; in [4], 3.27%; in assay [5] it was -2.06%; in assay [6], -1.07%. Besides, the Percent Effect was 5.74% in assay [7]; 9.71% in [8]; 3.88% in assay [9]; 19.5% in [10]; -9.1% in [11].

Consider `COCCN(Cc1ccc(F)cc1Cl)C(=O)c1ccncc1`, for which the Percent Effect in assay [1] is -1.67%; in assay [2], -1.39%; in assay [3], -3.11%; in assay [4] it was 0.447%; in assay [5], 0.486%; in assay [6] it was -1.32%. For the same compound, the Percent Effect in [7] is 5.09%; in [8], 0.399%; in [9], -1.05%; in assay [10], 0%; in assay [11], -1.32%.

As for `CNc1cc2c(nn1)CCN(C(=O)c1ccc(-n3nccc3C)cc1)C2`, the Percent Effect in assay [1] is -3.9%; in assay [2] it was 7.79%; in [3], -0.653%; in assay [4] it was -3.32%; in assay [5] it was 6.56%; in assay [6], -1.9%. In addition, the Percent Effect was 11.4% in assay [7]; 14.4% in assay [8]; 6.67% in [9]; 9.41% in assay [10]; -16.2% in assay [11].

For the compound `c1cnn(CC2CCCN2c2ncnc3sccc23)c1` (stereo not drawn), the Percent Effect in assay [1] was -5.43%; in assay [2], -2.7%; in assay [3], 2.65%; in assay [4], 6.51%; in [5], -2.14%; in [6], 3.14%. Further, the Percent Effect in assay [7] was -1.44%; in [8] it was 66.4%; in assay [9], 2.97%; in [10] it was -25.6%; in [11] it was 11.4%.

Take `Cc1noc(Cl)c1CCC(=O)N1CCC(CC(N)=O)CC1`: the Percent Effect was -6.39% in assay [1]; 18.4% in [2]; -6.93% in assay [3]; 6.68% in assay [4]; 6.63% in assay [5]; -3.96% in assay [6]. Besides, the Percent Effect in [7] is 13.6%; in assay [8], 10.4%; in assay [9], 4.43%; in assay [10], 18.5%; in assay [11], -7.5%.

As to `O=C(c1ccc(=O)[nH]n1)N1CC(c2nc(Cc3ccccc3)no2)C1`, the Percent Effect in assay [1] is -2.52%; in assay [2], 8.22%; in assay [3], -1.62%; in assay [4] it was 7.99%; in assay [5], 3.33%; in assay [6] it was 20.9%. Also, the Percent Effect in [7] is 14.4%; in assay [8] it was 0.0834%; in assay [9], 6.45%; in [10], 20%; in [11], -5.6%.

Consider `Cc1cc(C)n(CC2CCCN2C(=O)c2cc[nH]n2)n1` (stereo not drawn), for which the Percent Effect in [1] is -7.68%; in assay [2], 16.5%; in [3], -4.09%; in [4], -3.12%; in assay [5] it was 0.923%; in assay [6], 0.215%. The Percent Effect in assay [7] is 8.58%; in assay [8], -2.4%; in assay [9], 7.29%; in assay [10], 17.7%; in assay [11], -34.4%.

On to `Cc1ccc2c(n1)N(C)CCN(C(=O)NC1CC1)C2`, for which the Percent Effect is -5.82% in assay [1]; -2.67% in assay [2]; 117% in assay [3]; -1.66% in [4]; -7.53% in assay [5]; -57.2% in assay [6]. In addition, the Percent Effect in [7] is 4.96%; in assay [8] it was 18.6%; in assay [9], -3.12%; in [10] it was 5%; in [11], -9.39%.
